According to PubChem BioAssay AID588453 (National Center for Advancing Translational Sciences (NCATS), 2011):
The whole screen tested about 390,000 compounds, of which about 4,000 (1%) were called active. About 4% were inconclusive and are not listed. What follows is part of a selection rich in actives, with near analogues and random picks from the rest. A number with no mark means an inactive call. Calls come from the whole dose curve; as a rule, active = well fitted inhibition curve with a large enough effect; inconclusive = small, poorly fitted or top-dose-only effect; inactive = no such curve, though single readings can be large or run the other way.

Biological target: Thioredoxin reductase 1, cytoplasmic (Rattus norvegicus) (UniProt O89049)
Sequence (O89049 whole entry, looked up): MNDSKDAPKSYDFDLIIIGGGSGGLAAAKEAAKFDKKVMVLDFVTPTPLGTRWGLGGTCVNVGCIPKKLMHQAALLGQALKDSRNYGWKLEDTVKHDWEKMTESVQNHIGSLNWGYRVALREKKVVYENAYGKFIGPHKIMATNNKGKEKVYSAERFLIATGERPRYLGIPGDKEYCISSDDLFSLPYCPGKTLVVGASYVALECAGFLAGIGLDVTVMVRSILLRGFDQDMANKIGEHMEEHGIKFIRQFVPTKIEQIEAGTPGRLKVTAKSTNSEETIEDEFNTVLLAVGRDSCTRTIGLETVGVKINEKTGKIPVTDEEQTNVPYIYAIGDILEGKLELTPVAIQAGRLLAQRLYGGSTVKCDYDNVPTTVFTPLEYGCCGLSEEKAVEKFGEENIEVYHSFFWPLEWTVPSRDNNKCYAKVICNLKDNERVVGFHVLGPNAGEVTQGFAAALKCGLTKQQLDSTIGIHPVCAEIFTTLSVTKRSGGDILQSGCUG
Experiment: qHTS Assay for Inhibitors of Mammalian Selenoprotein Thioredoxin Reductase 1 (TrxR1): qHTS; note: nearly all actives have a fitted effect of over 65% in size
Conditions: recombinant rTrxR1, NADPH fluorescence consumption, selenite substrate; series mostly up to 114 µM; activity change, negative = inhibition: at the top concentration
How it was run: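 Rat TrxR1 (90 nM in the dispensed reagent) was pre-reduced with 400 uM NADPH for 5 min at room temperature, then incubated with compound for 15 min. After 400 uM selenite was added, NADPH fluorescence (Ex 340/Em 450 nm) was followed for 8 min.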
% is set by controls: 0 for no effect and ±100 for the full control effect; potency is the fitted concentration of half-maximal effect.

| SMILES | activity change, negative = inhibition | Potency |
| --- | --- | --- |
| CCOC(=O)Nc1ccc2c(c1)N(C(=O)CCCl)c1ccccc1[S@]2=O |  | 50.1 µM (active) |
| NC1CCN(O)C1=O (stereo unspecified) | -13.1% [at 57.1 µM] |  |
| Cn1c(=O)c([N+](=O)[O-])c(Oc2ccccc2)c2ccccc21 |  | 2.24 µM (active) |
| CCc1cccc(NC(=O)c2cc(-c3ccccc3)n[nH]2)c1 | 10.9% |  |
| CCOC(=O)c1cnc2sccn2c1=O | 22.6% |  |
| COc1ccc(C(=O)COC(=O)CNC(=O)c2cccs2)cc1Br | 8.81% |  |
| O=[N+]([O-])c1ccc(/C=C/c2ccc3cccnc3c2)cc1 | 5.43% |  |
| Cc1ccc(NC(=O)c2nc(S(=O)(=O)Cc3cccc(C)c3)ncc2Cl)cc1 |  | 1.78 µM (active) |
| CCCCC(CCCC)c1ccc(C=Nc2ccc(/C=C/c3ccnc4ccccc34)cc2)cc1 | -17.9% |  |
| COc1ccccc1/C=C/c1nc(C#N)c(NC(C)c2ccccc2)o1 (stereo unspecified) | 80.7% |  |
| O=C1COc2ccc(-c3csc(-c4ccc(Cl)cc4)n3)cc2N1 | 4.52% |  |
| O=C(Nc1ccccc1C(F)(F)F)c1nc(S(=O)(=O)Cc2ccccc2F)ncc1Cl |  | 2.82 µM (active) |
| COc1cc(-n2c(C)nc3cc(C(=O)NCc4ccco4)ccc32)cc(OC)c1OC | -16.2% |  |
| Cc1ccc2ncc(C(=O)Nc3ccc(OC(F)(F)F)cc3)c(=O)n2c1 | 2.86% |  |
| COc1cc2ccccc2cc1C(=O)Nc1cccc(-c2nc3ccccc3o2)c1 | 19.9% |  |
| CC(C)(C)n1nnnc1C(c1ccc2ncccc2c1)N1CCSCC1 (stereo unspecified) | 7.09% |  |
| COCCNc1nnc(SCC(=O)NNC(=O)c2ccco2)s1 | -14.3% |  |
| Cc1ccc2nc(N3CCN(c4cccc(Cl)c4)CC3)c3nnnn3c2c1 | 7.14% |  |
| CCc1cc2c(cc3c(=O)n(CC(=O)NCCc4ccc(OC)c(OC)c4)ncn32)s1 | 5.4% |  |
| O=C(CN1CCN(S(=O)(=O)c2cc(Cl)ccc2Cl)CC1)c1ccc(O)c(O)c1 |  | 44.7 µM (active) |
| Cc1cc(-c2ccc(C)c(S(=O)(=O)N3c4ccccc4CC3C)c2)on1 (stereo unspecified) | 2.98% [at 57.1 µM] |  |
| O=C(Nc1ccccc1Cl)/C(Cl)=C(\Cl)S(=O)c1ccccc1 (stereo unspecified) |  | 0.398 µM (active) |

| SMILES | activity change, negative = inhibition | Potency |
| --- | --- | --- |
| CCOC(=O)Cc1ccc(NC(=O)Nc2c[nH]c(=O)[nH]c2=O)cc1 | 6.47% |  |
| CC1(C)CC(=O)c2cc(C(=O)NCc3ccccc3)c(=O)[nH]c2C1 | 8.76% |  |
| COc1ccc(NC(=O)c2ccc3nc(CCc4ccccc4)oc3c2)c(OC)c1 | 22.7% [at 57.1 µM] |  |
| Cc1ccccc1CN1C[C@@H]2C[C@@H](c3ccc4nsnc4c3)N3CCC[C@@]23C1=O | -29.8% |  |
| OCC(O)C(O)C(O)C(O)C=Nc1ccc(/C=C/c2ccnc3ccccc23)cc1 (stereo unspecified) | 18.2% |  |
| Cc1nc2sc(C)c(C)n2c(=O)c1S(=O)(=O)NCCc1ccc(Cl)cc1 | 17.8% |  |
| CC(C)CNC(=S)NC(=O)c1ccc(Cl)cc1 |  | 14.1 µM (active) |
| O=C(NCCN1CCN(C(=O)c2cccc([N+](=O)[O-])c2)CC1)C(=O)NCc1ccc(Cl)cc1 | -14.4% |  |
| CCc1ccc(S(=O)(=O)Nc2ccc(C)c(NS(C)(=O)=O)c2)cc1 | 3.53% |  |
| COc1cccc(C(=O)Nc2ccc3oc(-c4ccc5ccccc5c4)nc3c2)c1 | 40.9% |  |
| O=C(NC(Cc1ccccc1)C(=O)O)/C(=C\c1ccccc1)NC(=O)c1ccco1 (stereo unspecified) | 12.3% [at 57.1 µM] |  |
| COc1cccc(CNC(=O)Cn2c(=O)c3cccn3c3ccc(F)cc32)c1OC | 17.7% |  |
| Cc1cc2nn(-c3ccc(Cl)cc3)nc2cc1NC(=O)C(C)C | 13.3% |  |
| CC(C)Oc1ccc(/C=C(\NC(=O)/C=C/c2ccco2)C(=O)NCCc2nc3ccccc3[nH]2)cc1 |  | 17.8 µM (active) |
| Cc1noc(C)c1NC(=O)Nc1cccc2c1O[C@H](CN(C)C(=O)Nc1ccccc1)[C@@H](C)CN([C@H](C)CO)C2=O | 5.71% |  |
| CC1(C)N=C(SCc2ccccc2Cl)c2ccccc2N1 | 14.5% |  |
| COc1cccc(C(=O)Oc2cc(C)[nH]c(=O)c2[N+](=O)[O-])c1 | -8.17% |  |
| COc1cc(OC)cc(C(=O)Nc2ccc(-c3nc4ccccc4o3)c(O)c2)c1 |  | 28.2 µM (active) |
| C/C=C(\C)C(=O)N1CC2(CC(c3cccc(NC(=O)CCCCC)c3)=NO2)C[C@@H]1C(N)=O (stereo partly specified) | -4.01% [at 57.1 µM] |  |
| Nc1nc(N)c(N=O)c(N)n1 | -5.22% |  |
| CCn1c(CNc2ccc(OC)cc2)nnc1SCC(=O)c1ccc(OC)cc1 | -11.4% |  |
| ClC/C=C/C[n+]1ccccc1Cl | -29.2% |  |

| SMILES | activity change, negative = inhibition | Potency |
| --- | --- | --- |
| CSc1nc(-c2ccc(F)cc2)nc2c1Cc1c(CO)cnc(C)c1O2 | 21.4% |  |
| O=C(CCN1CCc2ccccc2C(O)(c2ccccc2)C1)c1ccc2c(c1)OCCO2 (stereo unspecified) |  | 0.708 µM (active) |
| C=C1C=C(C)n2ncc(C(=O)Nc3ccccc3O)c2N1 | 8.78% |  |
| CSc1n[nH]c(-c2ccco2)n1 | 11.5% |  |
| CCOC(=O)c1ccccc1NC(=O)c1nn(-c2ccc(OC)c(Cl)c2)c(=O)c2c1c1ccccc1n2C | 15.4% |  |
| CC(=O)Nc1ccc(S(=O)(=O)N2N=NC3C2C2CC4C3(CN(C(=O)OC(C)(C)C)S4(=O)=O)O2)cc1 (stereo unspecified) | -0.673% |  |
| CCOC(=O)c1ccc(NC(=O)c2c(NCc3cccc(OC)c3)sc3c2CCC3)cc1 | 17% [at 57.1 µM] |  |
| O=C(N1CCOCC1)N1CCOCC1 | 32.6% |  |
| COc1ccccc1N1CCN(C(=O)C2Cc3ccccc3CN2C(=O)c2ccco2)CC1 (stereo unspecified) | 1.63% |  |
| COc1cc(COCC(O)CN2CCN(Cc3ccc4c(c3)OCO4)CC2)cc(OC)c1OC (stereo unspecified) | 9.46% [at 57.1 µM] |  |
| Cc1ccc(-c2c3c(=O)n(C)c(=O)n(C)c3cn2-n2cnnc2)cc1 |  | 50.1 µM (active) |
| O=C(O)CCS(=O)(=O)c1ccc(-c2ccccc2)cc1 | -6.99% |  |
| O=C(Cn1cc(SCc2cccc(Cl)c2)c2ccccc21)N1CCCCC1 | 17% |  |
| COc1ccccc1NC(=O)/C=C/C(N)=O |  | 12.6 µM (active) |
| CCOC(=O)c1cc2c(=O)n3ccccc3nc2n(CC2CCCO2)c1=NC(=O)c1ccc(C(C)(C)C)cc1 (stereo unspecified) | 6.69% |  |
| Cc1cc(C)nc(NC(=O)Nc2ccccc2C(F)(F)F)n1 | 6.03% [at 57.1 µM] |  |
| Cc1oc(-c2ccccc2)nc1Cn1c(SCc2cccc(C(F)(F)F)c2)nc2cccnc21 | 12.9% |  |
| COc1ccc([N+](=O)[O-])cc1NC(=O)COC(=O)/C=C/c1ccco1 | 4.25% |  |
| Cn1cc(S(=O)(=O)N2CCCCCC2)cc1C(=O)N1CCN(c2ccc(F)cc2)CC1 | 1.38% [at 57.1 µM] |  |
| O=C(c1ccc2c(c1)OCO2)N1CCNc2ccccc2C1 | -7.73% |  |
| O=C(CSc1nnc(CNC(=O)c2ccccc2)n1-c1ccc(F)cc1)Nc1ccccc1F | 27.2% |  |
| CC(Nc1ccc(-c2nc(-c3ccco3)no2)cc1[N+](=O)[O-])c1ccccc1 (stereo unspecified) |  | 44.7 µM (active) |
